Bioassay records as filed in PubChem BioAssay.
Only a selection was taken, and hits are over-represented in it overall.
Menin MLL FP FL: displaces fluorescein MLL peptide from human menin; Fluorescence polarization, fluorescein-MLL peptide displacement from menin; FP activity change, % at 61.4 µM; 290,000 tested, under 10 active; active = well fitted curve in the direction sought with a large enough effect in the polarisation, not every such curve was filed as active; inconclusive = small, poorly fitted or top-dose-only effect, or effect the other way, or a change in a side signal; inactive = no such curve, though single readings can be large or run the other way; the % refers to the polarisation
Menin-MLL TR inh: inhibitors of human menin-MLL interaction, mutant MLL peptide; Menin + Texas Red MLL mutant peptide, fluorescence polarization; Potency, µM (doses to about 61.6 µM), actives largely listed as inhibitors; O00255; AID 1768; hit rate 0.23% among 270,000; active = well fitted inhibition curve with a large enough effect in the polarisation, with a control signal flat, not every such curve was filed as active; inconclusive = small, poorly fitted or top-dose-only effect, or effect the other way, or a change in a side signal; inactive = no such curve, though single readings can be large or run the other way; the % refers to the polarisation
ClpP mod: qHTS Assay for Activators of ClpP | purified B. subtilis ClpP, FRET peptide cleavage, 20 min | Potency, µM (top dose mostly 57.5 µM) | hit rate 1.9% among 340,000 | AID 651965, 2013; active = well fitted falling curve with a large enough effect; inconclusive = small, poorly fitted or top-dose-only effect; inactive = no such curve, though single readings can be large or run the other way; note: the source files actives as falling curves though it sought activators and does not explain the sign; nearly all actives have a fitted effect of over 65% in size
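ClpP 10 microg/mL final, pH 8 Tris/KCl buffer with BSA, glycerol, Tween-20; compound pinned in; FRET-FV substrate; RT 20 min; Ex320/Em430; ΔFRET vs ADEP 5.8 microM, DMSO, no enzyme.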
p53 reactivation: restores transcriptional activity of mutant p53; H1299 p53-A138V BP100-luciferase reporter, luminescence, 24 h; Potency, µM (top dose mostly 92.2 µM), most hits filed as activators; hit rate 0.063% among 320,000; active = well fitted activation curve with a large enough effect; inconclusive = small, poorly fitted or top-dose-only effect; inactive = no such curve, though single readings can be large or run the other way; note: nearly all actives have a fitted effect of over 45% in size
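p53-null H1299 cells stably carrying temperature-sensitive p53-A138V and a BP100-luciferase reporter were pinned with compounds (4-point, 1:5 series) and held 24 hrs at 37 deg C. Luminescence was read 10 min after detection reagent.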
CXXC DNA block: blocks binding of human MLL CXXC domain to DNA | hit rate 0.037% among 290,000 | MLL-CXXC / FITC-HOXA9 DNA fluorescence polarization | Potency, µM (highest dose often 115 µM), hits mostly inhibitors | Q03164; active = well fitted inhibition curve with a large enough effect in the polarisation, with a control signal flat, not every such curve was filed as active; inconclusive = small, poorly fitted or top-dose-only effect, or effect the other way, or a change in a side signal; inactive = no such curve, though single readings can be large or run the other way; the % refers to the polarisation
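Steps: dispense CXXC domain solution (7 uM) → pin compounds or unlabeled HOX-A9 DNA control → 5 min ambient → add FLSN-HOX-A9 solution (50 nM) → spin → 30 min ambient → fluorescence polarization. Tris pH 7.5/NaCl/DTT/BSA buffer.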
A number is an active result; n = inactive; u = inconclusive; x = not tested or not shown; ! = repeats disagree; [ ] = remark or other dose.

SMILES	Menin MLL FP FL	Menin-MLL TR inh	ClpP mod	p53 reactivation	CXXC DNA block
O=C(COC(=O)c1ccccc1Oc1ccccc1)Nc1ccc(Br)cc1	x	x	n	x	x
c1ccc(-c2[nH]ncc2-c2ccnc3ccccc23)nc1	n	n	x	x	x
Cc1ccc(N2C(=O)CCSC23C(=O)N(Cc2ccccc2)c2ccccc23)cc1F (stereo not given)	x	x	n	x	x
COc1cccc(Nc2nn3c(=O)c4ccccc4nc3s2)c1	x	x	x	n	x
COc1ccc(-c2ccc(-c3noc(-c4ccco4)n3)c(OC)n2)cc1	n	n	28µM	n	n
COc1cc2nc(SCC(=O)Nc3cccc(C)c3)n3nc(CCn4c(C)nc5ccccc54)nc3c2cc1OC	x	x	n	x	x
CC1CCN(C(=O)COC(=O)CCCN2C(=O)c3cccc4cccc(c34)C2=O)CC1	x	x	32µM	n	n
COc1cc(OC)cc(-c2nc3ccccc3c(=O)o2)c1	n	n	n	n	n
CCCCc1ccc(NC(=O)COC(=O)c2ccccc2OCC(=O)Nc2ccc(Br)cc2)cc1	x	x	n	x	x
CCOC(=O)c1c(S(=O)(=O)NCC(=O)Nc2ccc(F)cc2C)c(C)n(C)c1C	x	x	n	x	x
COc1ccc([C@H]2OCC3C2CO[C@@H]3c2ccc(OC)c(OC)c2)cc1OC (stereo not given in full)	n	n	x	x	x
CC1CCN(CC(=O)N2CCCc3c2c(=O)oc2ccc(OCc4ccccc4)cc32)CC1	n	n	u	n	n
CCCCOc1ccc(-c2nnn(CC(=O)c3c[nH]c4ccccc34)n2)cc1	n	8.9µM	n	n	n
Nc1c(C(=O)OCC2CCCO2)c2nc3ccccc3nc2n1C1CCCCC1 (stereo not given)	n	n	14.1µM	n	n
O=c1c2ccccc2nc(SCc2nnc(-c3ccccc3)o2)n1-c1ccc(F)cc1F	n	n	25µM	n	n
COC(=O)c1sc(-c2ccccc2)cc1NC(=O)Nc1ccc(F)cc1	x	x	31.6µM	x	x
CCOc1ccc2nc(NCCNC(=O)C3CC3)c(C)cc2c1	n	n	40µM	n	n
CC1=C(C(=O)N2CCOCC2)C(c2ccc(O)cc2)NC(=S)N1 (stereo not given)	n	n	n	n	n
Cc1cccn2c(=O)c3cc(C(=O)NC4CCCCC4)c(=N)n(CCN4CCOCC4)c3nc12	n	x	n	n	n
CC1CCN(C(=O)c2ccc3c(c2)N(Cc2ccccc2F)C(=O)c2ccccc2S3(=O)=O)CC1	x	x	n	x	x
CN(CCNC(=O)c1c[nH]c2c1ccc1ccccc12)CCNC(=O)c1c[nH]c2c1ccc1ccccc12	x	x	28.2µM	x	x
COc1cc2c(NC3CCN(C)CC3)nc(N3CCCN(C)CC3)nc2cc1O	x	x	n	x	x
Cc1cc(O)cc2c1O[C@](C)(CCC(=O)O)CC2	x	x	n	x	x
Cc1ccc(-c2cc(=O)c3cc(C)ccc3[nH]2)cc1	n	u	n	22.4µM	n
Cc1cccc(C=Nc2ccccc2C(N)=O)c1	n	n	22µM	n	n
SMILES	Menin MLL FP FL	Menin-MLL TR inh	ClpP mod	p53 reactivation	CXXC DNA block
Cc1ccc(S(=O)(=O)N2CCc3nc(COc4ccccc4)c4c(c3C2)CO[C@@H](C)C4)cc1	n[11.7 µM]	n[11.7 µM]	x	x	x
O=C(CCSCc1ccccc1)Nc1ccc2c(c1)OCCO2	n	n	n	n	n
COc1ccc2c(c1)sc1ncc(C(=O)NCc3ccccc3F)c(=O)n12	x	x	11µM	x	x
Cc1ccc(-c2ccccc2NC(=O)C2C3C=CC(C3)C2C(=O)O)o1 (stereo not given)	n	n	25.1µM	n	n
Cc1ccc(-c2cc(-c3nnc(SCC(=O)N(C)CCC#N)n3N)c3ccccc3n2)cc1	n	n	16µM	n	n
Cc1cc(O)c(C(=O)Cc2csc(C)n2)c(O)c1	n	n	n	n	n
CC(Nc1ccc2c(c1)OCCO2)C(=O)Nc1ccc2c(c1)OCO2 (stereo not given)	n	n	x	n	n
